# Experimental data from PubChem BioAssay (NCATS).
# Where “and” joins values, the source holds several entries; their conditions need not be identical. Equal values may be shown once. Records with an inconclusive call do not appear. Calls of active or inactive are those of the source. Unless noted, calls come from the whole dose curve; as a rule, active = well fitted curve in the direction sought with a large enough effect; inconclusive = small, poorly fitted or top-dose-only effect, or another doubt; inactive = no such curve, though single readings can be large; an effect the other way counts as inactive or inconclusive.
# How the values were obtained:
# [1] = qHTS Assay for Lipid Storage Modulators (AID 1519; calls by dose curve; for activity change, negative = inhibition: % is set by controls: 0 for no effect and ±100 for the full control effect); conditions: Drosophila S3 cells, BODIPY lipid droplet/cell ratio, laser cytometry, cells loaded with oleic acid
# How it was run: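 Cells seeded at 5,000 per well were treated with compounds over a concentration series and loaded with oleic acid (400 uM, as added). Lipid droplet fluorescence (488 nm excitation, 500-530 nm channel) was read by laser-scanning cytometry and normalized to 20 uM Triacsin C.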
# [2] = biological target: Alpha-galactosidase A (Homo sapiens) (UniProt P06280); assay: Counterscreen for Glucocerebrosidase Inhibitors: qHTS Assay for Human alpha-Galactosidase at pH 4.5 (AID 992); conditions: purified enzyme, fluorogenic substrate; series mostly up to 76.9 µM; note: 0% is about no effect
# How it was run: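 Fluorogenic 1536-well qHTS at pH 4.5 (citrate, Tween-20): 2 nM enzyme, 80 uM 4-MU-alpha-galactoside, 20 min room temperature, NaOH/glycine stop. Titration 0.7 nM to 77 uM, data normalized to no-enzyme and full-activity controls, Hill-fitted AC50.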
# [3] = biological target: alpha-glucosidase (Oryza sativa, rice) (UniProt Q653V4); assay: Counterscreen for Glucocerebrosidase Inhibitors: qHTS Assay for Rice alpha-Glucosidase at pH 5.0 (AID 997); conditions: rice alpha-glucosidase enzyme activity; series mostly up to 76.9 µM;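 note: 0% = full activity with enzyme and -100% = basal without enzyme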
# How it was run: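 Endpoint fluorogenic assay at pH 5.0: compounds (0.7 nM to 77 uM) titrated against 4 nM rice enzyme and 400 uM 4-MU-alpha-glucoside for 20 min at room temperature; NaOH/glycine stop, read ex 365/em 440 nm, Hill-fitted AC50.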
# [4] = Validation of Assay for Modulators of Lamin A Splicing (AID 1459; active = well fitted curve in the direction sought with a large enough effect in the signal ratio; the % refers to the signal ratio;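 note: cells exposed to compound for two days before reading; 0% is about no effect; ratio rise marks activators and ratio drop marks inhibitors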); conditions: Lamin A splicing dual RFP/GFP fluorescence reporter; series mostly up to 9.22 µM
# How it was run: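 S3 HeLa cells stably expressing a lamin A-EGFP splicing minigene and DsRed2 were seeded at 600 cells/well in Opti-MEM with 2% FBS, pin-dosed, and incubated 48 hrs at 37 °C, 5% CO2. Laser-scanning cytometry (488 nm) gave GFP/RFP total intensity ratio.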
# [5] = biological target: DNA repair nuclease/redox regulator APEX1 (Homo sapiens) (UniProt P27695); assay: qHTS Validation Assay for Inhibitors of the Human Apurinic/apyrimidinic Endonuclease 1 (APE1) (AID 1705;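 note: TAMRA fluorescence gain over two minutes as APE1 cuts a quenched THF abasic duplex; % is set by controls: 0 for no effect and ±100 for the full control effect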); conditions: purified APE1 endonuclease activity, fluorescence, titration; series mostly up to 57.1 µM
# How it was run: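 Human APE1 was preincubated with compound for 15 min at room temperature, then 50 nM (final) THF-abasic double-stranded DNA substrate bearing 5'-TAMRA and 3'-BHQ-2 was added. Incision-driven fluorescence rise (ex 525/em 598 nm) was read kinetically.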
# [6] = Counterscreen for APE1 Inhibitors: Fluorescent Dye Displacement Validation Assay (AID 1707); conditions: fluorescent dye displacement from DNA; series mostly up to 57.1 µM;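 note: plate controls were ThO with dsDNA and no compound for no effect and ThO without dsDNA for full effect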
# How it was run: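 Counterscreen flags promiscuous DNA binders: compounds displacing ThO from duplex DNA (abasic THF site, 50 nM) reduce 540 nm emission (480 nm excitation). ThO 250 nM final; Tris-HCl pH 7.5 with NaCl, MgCl2 and Tween-20.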
# [7] = biological target: Endonuclease 4 (Escherichia coli (strain K12)) (UniProt P0A6C1); assay: Counterscreen for APE1 Inhibitors: qHTS Validation Assay for Inhibitors of Endonuclease IV (AID 1708); note: % is set by controls: 0 for no effect and ±100 for the full control effect; conditions: E. coli endonuclease IV, DNA cleavage fluorescence; series mostly up to 57.1 µM
# How it was run: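 Read-out: fluorescence rise (ex 525/em 598 nm) from incision of a TAMRA/BHQ-2 double-stranded THF abasic-site substrate (50 nM), measured kinetically; third-minus-first read difference gave reaction progress. Enzyme 2 nM.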
# [8] = qHTS for differential inhibitors of proliferation of Plasmodium falciparum line 7G8 (AID 1815); conditions: Plasmodium falciparum 7G8 proliferation inhibition; series mostly up to 28.7 µM;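 note: potency is the fitted concentration of half-maximal effect; parasite growth measured after three days of incubation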
# [9] = qHTS for differential inhibitors of proliferation of Plasmodium falciparum line GB4 (AID 1816); conditions: Potency: Plasmodium falciparum GB4 proliferation inhibition; series mostly up to 28.7 µM;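 note: potency is the fitted concentration of half-maximal effect; parasite growth measured after 72 h incubation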
# [10] = Cell Viability - LYMP2-010 (AID 981); conditions: LYMP2-010 lymphoblastoid cell viability, qHTS; series mostly up to 92.2 µM; note: % is set by controls: 0 for no effect and ±100 for the full control effect; nearly all actives have a fitted effect of over 55% in size
# How it was run: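 This 24 hr viability screen uses LYMP2-010 lymphoblastoid cells, quantifies ATP via luciferase luminescence, and derives AC50 from Hill fits of qHTS concentration-response data.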
# [11] = Cell Viability - LYMP2-012 (AID 982); conditions: LYMP2-012 lymphoblastoid cell viability qHTS; series mostly up to 92.2 µM;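 note: cellular ATP by luciferase luminescence where a drop means cytotoxicity; cells exposed to compound for one day before reading; 0% = DMSO only and full loss = 92 µM tetraoctylammonium bromide; nearly all actives have a fitted effect of over 55% in size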
# [12] = Cell Viability - LYMP2-014 (AID 983); conditions: LYMP2-014 lymphoblastoid cells, viability qHTS; series mostly up to 92.2 µM;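 note: cells exposed to compound for 24 h at 37 °C; plate controls were DMSO only for no effect and 92 µM tetraoctylammonium bromide for full effect; nearly all actives have a fitted effect of over 50% in size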
# How it was run: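 Quantitative HTS in lymphoblastoid cells: 24 hr compound exposure, then CellTiter-Glo ATP luminescence. Positive control was tetraoctylammonium bromide, 6.4pM to 92 uM.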
# [13] = Cell Viability - LYMP2-016 (AID 984); conditions: LYMP2-016 lymphoblastoid cell viability, qHTS; series mostly up to 92.2 µM; note: % is set by controls: 0 for no effect and ±100 for the full control effect; nearly all actives have a fitted effect of over 55% in size
# How it was run: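 Human lymphoblastoid cells (LYMP2-016), 2500/well in complete medium, preincubated 5 hr at 37 C, then compound-treated 24 hr at 37 C. Intracellular ATP read by CellTiter-Glo luminescence after 30 min at room temperature; AC50 from Hill-equation concentration-response fits.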
# [14] = Cell Viability - LYMP2-018 (AID 985); conditions: LYMP2-018 lymphoblastoid cells, viability (qHTS); series mostly up to 92.2 µM;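 note: plate controls were DMSO only for no effect and tetraoctylammonium bromide at 92 µM for full effect; nearly all actives have a fitted effect of over 50% in size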
# How it was run: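 In this qHTS viability assay, cells are treated for 24 hr and cellular ATP is quantified by luciferase-based luminescence, with tetraoctylammonium bromide as positive control.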
# [15] = Cell Viability - LYMP2-020 (AID 986); conditions: series mostly up to 92.2 µM;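 note: cells exposed to compound for 24 h at 37 °C; plate controls were DMSO only for no effect and tetraoctylammonium bromide at 92 µM for full effect; nearly all actives have a fitted effect of over 55% in size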
# How it was run: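 Cells at 2500 per well receive a 24 hr compound exposure at 37 C. Viability is measured as ATP-dependent luciferase luminescence, with AC50 modeled from qHTS concentration-response curves.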
# [16] = Cell Viability - LYMP2-022 (AID 987); conditions: LYMP2-022 lymphoblastoid cell viability; series mostly up to 92.2 µM
# How it was run: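 In this qHTS cytotoxicity screen, compound titrations were incubated 24 hr at 37 C with human lymphoblastoid cells in complete medium. Luciferase-based ATP luminescence provided the viability signal.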
# [17] = Cell Viability - LYMP2-024 (AID 988); conditions: LYMP2-024 lymphoblastoid cell viability; series mostly up to 92.2 µM;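 note: plate controls were DMSO only for no effect and 92 µM tetraoctylammonium bromide for full effect; nearly all actives have a fitted effect of over 60% in size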
# How it was run: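 Cells at 2500 per well received compound for 24 hr after a 5 hr settling period. Viability was scored by CellTiter-Glo luminescence, with AC50 from Hill fits.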
# [18] = Cell Viability - LYMP1-002 - Assay at 24 hr (AID 993); conditions: LYMP1-002 lymphoblastoid cells viability; series mostly up to 92.2 µM; note: % is set by controls: 0 for no effect and ±100 for the full control effect
# How it was run: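 Viability was judged from intracellular ATP using a luciferase read-out, following a 24-hour compound incubation at 37 C of lymphoblastoid cells seeded at 2500 per well. Concentration-response data were fitted to the Hill equation for AC50.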
# [19] = Cell Viability - LYMP1-002 - Assay at 40 hr (AID 994); conditions: LYMP1-002 lymphoblastoid cell viability; series mostly up to 92.2 µM;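 note: 0% = DMSO only and full inhibition = 92 µM tetraoctylammonium bromide; nearly all actives have a fitted effect of over 60% in size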
# How it was run: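 Concentration-dependent ATP loss after 40 hr treatment at 37 C defined toxicity; AC50 values were obtained by fitting the standard Hill equation.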
# [20] = measured here: cell count channel max response
# [21] = measured here: lipid channel max response
# Alpha-galactosidase A (Homo sapiens), sequence (P06280 whole entry, looked up): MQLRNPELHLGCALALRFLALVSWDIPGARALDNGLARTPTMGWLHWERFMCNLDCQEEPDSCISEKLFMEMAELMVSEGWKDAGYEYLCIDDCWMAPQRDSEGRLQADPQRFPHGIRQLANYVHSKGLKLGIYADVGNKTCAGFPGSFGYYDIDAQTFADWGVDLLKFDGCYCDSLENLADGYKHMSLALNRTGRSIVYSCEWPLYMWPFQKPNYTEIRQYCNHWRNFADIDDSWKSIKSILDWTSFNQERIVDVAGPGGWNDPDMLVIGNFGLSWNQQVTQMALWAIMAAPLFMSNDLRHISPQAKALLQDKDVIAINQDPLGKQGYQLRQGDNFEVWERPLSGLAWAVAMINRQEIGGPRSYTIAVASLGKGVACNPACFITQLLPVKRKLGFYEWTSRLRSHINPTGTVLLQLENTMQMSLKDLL
# DNA repair nuclease/redox regulator APEX1 (Homo sapiens), sequence (P27695 whole entry, looked up): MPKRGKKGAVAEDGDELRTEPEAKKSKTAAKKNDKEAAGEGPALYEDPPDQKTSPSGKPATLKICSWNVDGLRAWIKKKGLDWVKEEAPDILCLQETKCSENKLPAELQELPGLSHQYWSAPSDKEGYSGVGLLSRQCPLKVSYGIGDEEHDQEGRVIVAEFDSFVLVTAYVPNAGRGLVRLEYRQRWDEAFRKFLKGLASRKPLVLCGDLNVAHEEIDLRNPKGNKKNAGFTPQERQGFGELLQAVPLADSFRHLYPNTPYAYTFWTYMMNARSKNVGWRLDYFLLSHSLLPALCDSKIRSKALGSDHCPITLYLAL
compound,measurement,setting,value
CNC(=O)c1c(I)c(C(=O)NCC(=O)Nc2c(I)c(C(=O)O)c(I)c(C(=O)NCCO)c2I)c(I)c(N(C)C(C)=O)c1I,"activity change, negative = inhibition",[1]; at 25.7 µM (top of the series),-2.02% (inactive)
same,max response,[1]; [20],-4.35%
same,max response,[1]; [21],-10.2%
O=C(O)CCC(=O)c1ccc(-c2ccccc2)cc1,"activity change, negative = inhibition",[1]; at 25.7 µM (top of the series),2.12% (inactive)
same,max response,[1]; [20],-6.39%
same,max response,[1]; [21],-2.43%
N#Cc1ccc2c(c1)N(CCCN1CCC(O)CC1)c1ccccc1S2,"activity change, negative = inhibition",[1]; at 57.5 µM (top of the series),6.36% (inactive)
same,max response,[1]; [20],2.04%
same,max response,[1]; [21],8.33%
COc1cc(S(C)=O)ccc1-c1nc2ncccc2[nH]1 (centres undefined),"activity change, negative = inhibition",[1]; at 25.7 µM (top of the series),0.171% (inactive)
same,max response,[1]; [20],-21.2%
same,max response,[1]; [21],-18.4%
NCC(O)CC(=O)O (centres undefined),"activity change, negative = inhibition",[1]; at 57.5 µM (top of the series),7.57% (inactive)
same,max response,[1]; [20],11%
same,max response,[1]; [21],22.3%
Cc1ncc(C[n+]2csc(CCO)c2C)c(N)n1,"activity change, negative = inhibition",[1]; at 25.7 µM (top of the series),-1.32% (inactive)
same,max response,[1]; [20],9.62%
same,max response,[1]; [21],7.5%
CCCOc1cc(N)ccc1C(=O)OCCN(CC)CC,"activity change, negative = inhibition",[1]; at 25.7 µM (top of the series),-0.11% (inactive)
same,max response,[1]; [20],-10.4%
same,max response,[1]; [21],-6.99%
C=CC(C)(O)CC/C=C(\C)CCC=C(C)C (centres undefined),"activity change, negative = inhibition",[1]; at 57.5 µM (top of the series),0.625% (inactive)
same,max response,[1]; [20],5.67%
same,max response,[1]; [21],8.64%
CC1CCCC(C)N1NC(=O)c1ccc(Cl)c(S(N)(=O)=O)c1 (centres undefined),"activity change, negative = inhibition",[1]; at 57.5 µM (top of the series),2.67% (inactive)
same,max response,[1]; [20],17.3%
same,max response,[1]; [21],23.6%
N[C@H](CC(=O)O)C(=O)O,"activity change, negative = inhibition",[1]; at 57.5 µM (top of the series),-1.19% (inactive)
same,max response,[1]; [20],-13%
same,max response,[1]; [21],-12.9%
O=C(CCCCCCCCCCCCC1CCCC1)Nc1ccc(S(=O)(=O)c2ccc(NC(=O)CCCCCCCCCCCCC3CCCC3)cc2)cc1,"activity change, negative = inhibition",[1]; at 57.5 µM (top of the series),10% (inactive)
same,max response,[1]; [20],14.8%
same,max response,[1]; [21],25.4%
Cc1cccc(C)c1NC(=O)C1CCCCN1C (centres undefined),"activity change, negative = inhibition",[1]; at 57.5 µM (top of the series),7.8% (inactive)
same,max response,[1]; [20],19%
same,max response,[1]; [21],29.6%
CC1CCC(NC(=O)N(CCCl)N=O)CC1 (centres undefined),"activity change, negative = inhibition",[1]; at 57.5 µM (top of the series),0.815% (inactive)
same,max response,[1]; [20],10.3%
same,max response,[1]; [21],12.2%
Cc1cc(C)c(NC(=O)C[C@H](CC(=O)O)c2cccc3ccccc23)c(C(=O)N2CCC3(CCCC3)CC2)c1,outcome,[2],inactive
same,outcome,[3],inactive
same,outcome,[4],inactive
same,outcome,[5],inactive
same,outcome,[6],inactive
same,outcome,[7],inactive
same,Potency,[8],12.6 µM (active)
same,Potency,[9],11.2 µM (active)
Nc1ccc(N=Nc2ccccc2)c(N)n1,Potency,[10],inactive
same,Potency,[11],inactive
same,Potency,[12],inactive
same,Potency,[13],inactive
same,Potency,[14],inactive
same,Potency,[15],inactive
same,Potency,[16],inactive
same,Potency,[17],inactive
same,Potency,[18],inactive
same,Potency,[19],inactive
same,"activity change, negative = inhibition",[1]; at 25.7 µM (top of the series),-0.0516% (inactive)
same,"activity change, negative = inhibition",[1]; at 57.5 µM (top of the series),17.8% (inactive)
same,max response,[1]; [20],-20.4% and -3.25%
same,max response,[1]; [21],-21.4% and 16.6%
CC(C)c1nc(N(C)S(C)(=O)=O)nc(-c2ccc(F)cc2)c1/C=C/C(O)CC(O)CC(=O)O (centres undefined),"activity change, negative = inhibition",[1]; at 57.5 µM (top of the series),2.85% (inactive)
same,max response,[1]; [20],4.28%
same,max response,[1]; [21],9.26%
